# Source: PubChem (National Center for Advancing Translational Sciences (NCATS))
# Hits are enriched below; roughly 7.5% of the tested compounds scored in any of these assays.
# Giardia FBPA inh-1 – qHTS Assay for Inhibitors of Fructose-1,6-bisphosphate Aldolase from Giardia Lamblia; 290,000 tested, 0.71% active; Potency, µM (top dose mostly 59.6 µM), inactives show top-dose activity, negative = inhibition, actives largely listed as inhibitors; purified Giardia FBPA; further: potency means the concentration at half of the fitted maximal effect; nearly all actives have a fitted effect of over 55% in size
# Target sequence (A8B2U2 whole entry, looked up): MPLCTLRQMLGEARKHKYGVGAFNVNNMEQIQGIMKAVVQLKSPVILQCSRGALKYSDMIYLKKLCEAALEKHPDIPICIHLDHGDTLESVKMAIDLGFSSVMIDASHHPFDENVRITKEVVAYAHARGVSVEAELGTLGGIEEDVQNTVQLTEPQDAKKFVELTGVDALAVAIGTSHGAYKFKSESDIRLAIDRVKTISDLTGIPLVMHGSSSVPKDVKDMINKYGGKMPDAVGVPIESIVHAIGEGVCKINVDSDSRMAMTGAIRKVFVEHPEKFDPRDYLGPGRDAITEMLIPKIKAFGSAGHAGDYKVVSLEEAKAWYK
#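 Giardia FBPA (40 nM reagent) was preincubated 10 min at RT with compound (up to 57.5 uM final), then substrate plus GAPDH/TPI/NAD/arsenate coupling system with diaphorase/resazurin was added; resorufin fluorescence (525/598 nm) was read after 20 min.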
# Vaccinia Venus – qHTS for Stage-Specific Inhibitors of Vaccinia Orthopoxvirus: Venus Reporter Primary qHTS; Vaccinia virus Venus reporter expression, fluorescence; Potency, µM (doses to about 36.5 µM), for inactives: at the highest dose activity change, negative = inhibition, hits mostly inhibitors; 330,000 tested, 0.46% active; calls by dose curve; tested in A549 cells; further: potency means the concentration at half of the fitted maximal effect; nearly all actives have a fitted effect of over 30% in size
# Vaccinia mCherry – qHTS for Stage-Specific Inhibitors of Vaccinia Orthopoxvirus: mCherry Reporter Primary qHTS; Vaccinia virus mCherry reporter infection, fluorescence; Potency, µM (series often up to 36.5 µM), without a hit: top-dose activity change, negative = inhibition, actives largely listed as inhibitors; 310,000 tested, 0.63% active; AID 720579, 2013; calls by dose curve; tested in A549 cells; further: potency means the concentration at half of the fitted maximal effect; nearly all actives have a fitted effect of over 35% in size
# FMDV inh – High Throughput Screening for Foot and Mouth Disease Virus Antivirals; Potency, µM (top dose mostly 57.9 µM), without a hit: at the top dose activity change, negative = inhibition, hits mostly inhibitors; AID 1159524, 2015; 410,000 tested, 1.2% active; FMDV antiviral cell-based qHTS; calls by dose curve; tested in HEK293T cells; further: read-out not given here; potency means the concentration at half of the fitted maximal effect; nearly all actives have a fitted effect of over 45% in size
# HCV inhibitor – qHTS Assay for Inhibitors of Hepatitis C Virus (HCV); 340,000 tested, 3.4% active; Potency, µM (top dose mostly 41.8 µM), for the others: at the highest dose activity change, negative = inhibition, most hits filed as inhibitors; AID 651820, 2012; Huh7.5.1 HCVcc-Cre infection, luciferase reporter, 44 h; further: potency means the concentration at half of the fitted maximal effect
#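 Cells seeded at 1,000/well and cultured 4 h, then compounds added followed by HCVcc-Cre virus (~0.5 moi). After 44 h further culture, luciferase substrate was added, plates held 15 min at room temperature, and luminescence read for 15 sec.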
# HCMV inh – qHTS Assay for inhibitors of the human cytomegalovirus (HCMV); HFF cells, HCMV-luciferase reporter, 72 h; hits give low values; activity change, negative = inhibition, % at 57.5 µM; 410,000 tested, 4.5% active; in the data active means activity change below about -60%; inconclusive means no clear call, values can overlap the other calls; inactive means above about -39%
#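 HFF cells seeded 16 h at 37C, treated with compounds, infected with luciferase-reporter HCMV at MOI 1 PFU/cell; luciferase read at 72 h post infection, normalized to buffer-only and Salinomycin controls.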
# Giardia growth – qHTS Assay for Inhibitors of Fructose-1,6-bisphosphate Aldolase from Giardia Lamblia: Giardia lamblia growth inhibition | shares compounds with Giardia FBPA inh-1 | Giardia lamblia trophozoite growth inhibition | 1,500 tested, 5% active | AID 2785, 2010 | Potency, µM (highest dose often 57.5 µM), inactives show at the top dose activity change, negative = inhibition, actives largely listed as inhibitors;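 further: potency means the concentration at half of the fitted maximal effect; trophozoites exposed to compound for 48 h at 37 °C; nearly all actives have a fitted effect of over 70% in size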
# Mammalian tox – qHTS Assay for Inhibitors of Fructose-1,6-bisphosphate Aldolase from Giardia Lamblia: Mammalian cellular toxicity | Potency, µM (doses to about 57.5 µM), for inactives: at the highest dose viability change, negative = toxicity, most hits filed as inhibitors | mammalian cell viability counter-screen, qHTS | 1,500 tested, 4% active | shares compounds with Giardia FBPA inh-1;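 further: Chinese hamster ovary cells used as mammalian cytotoxicity surrogate; viability measured as cellular ATP by luminescence; potency means the concentration at half of the fitted maximal effect; compound exposure lasted 48 h before reading; nearly all actives have a fitted effect of over 60% in size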
# Giardia FBPA inh-2 – qHTS Assay for Inhibitors of Fructose-1,6-bisphosphate Aldolase from Giardia Lamblia: Primary screen confirmation; shares compounds with Giardia FBPA inh-1; purified Giardia aldolase enzyme activity, qHTS; Potency, µM (top dose mostly 57.5 µM), inactives show at the highest dose activity change, negative = inhibition, usual class: inhibitors; 1,500 tested, 5% active; further: potency means the concentration at half of the fitted maximal effect; nearly all actives have a fitted effect of over 45% in size
# Rabbit FBPA inh – qHTS Assay for Inhibitors of Fructose-1,6-bisphosphate Aldolase from Giardia Lamblia: Rabbit FBPA Selectivity | AID 2794, 2010 | Potency, µM (doses to about 57.5 µM), inactives show top-dose activity, negative = inhibition, hits mostly inhibitors | Rabbit muscle FBPA enzyme inhibition, selectivity counter-screen | shares compounds with Giardia FBPA inh-1 | 1,500 tested, 4% active; further: potency means the concentration at half of the fitted maximal effect; nearly all actives have a fitted effect of over 60% in size
# Target sequence (P00883 whole entry, looked up): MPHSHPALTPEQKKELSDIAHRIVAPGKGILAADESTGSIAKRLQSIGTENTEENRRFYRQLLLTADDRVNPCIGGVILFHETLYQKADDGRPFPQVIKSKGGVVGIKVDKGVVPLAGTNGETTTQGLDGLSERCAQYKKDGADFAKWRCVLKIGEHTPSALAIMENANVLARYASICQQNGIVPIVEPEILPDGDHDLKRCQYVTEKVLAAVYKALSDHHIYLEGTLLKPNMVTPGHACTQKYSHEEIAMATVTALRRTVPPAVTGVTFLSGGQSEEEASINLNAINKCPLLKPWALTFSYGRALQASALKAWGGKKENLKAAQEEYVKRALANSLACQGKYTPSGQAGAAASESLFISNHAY
# GAPDH counter – qHTS Assay for Inhibitors of Fructose-1,6-bisphosphate Aldolase from Giardia Lamblia: Coupling assay counterscreen confirmation; AID 2795, 2010; GAPDH coupling enzyme counterscreen, biochemical, qHTS; 1,500 tested, 6% active; Potency, µM (top dose mostly 57.5 µM), inactives show at the top dose activity change, negative = inhibition, most hits filed as inhibitors; shares compounds with Giardia FBPA inh-1; further: potency means the concentration at half of the fitted maximal effect; nearly all actives have a fitted effect of over 55% in size
# Active calls of the source: *; i = inactive; ? = inconclusive; nt = not tested or not shown; [ ] = another dose, or the depositor's remark. Unless noted, the call rests on the fitted dose curve; in most records, active means well fitted curve in the direction sought with a large enough effect; inconclusive means small, poorly fitted or top-dose-only effect, or another doubt; inactive means no such curve, though single readings can be large; an effect the other way counts as inactive or inconclusive. On the % scale 0 is the no-effect control and ±100 the full control effect.
SMILES,Giardia FBPA inh-1,Vaccinia Venus,Vaccinia mCherry,FMDV inh,HCV inhibitor,HCMV inh,Giardia growth,Mammalian tox,Giardia FBPA inh-2,Rabbit FBPA inh,GAPDH counter
Cc1cc(C)c(NC(=S)N(CCc2ccncc2)C(C)C)c(C)c1,9.98µM*,nt,nt,-9.8%,5.0%,?,-6.4%[38.3 µM],-13.5%,2.5%,2.3%,-3.7%
CCc1nc2cc(C(=O)N3CCC[C@H]3CO)cc(NC(=O)c3ccccc3OC)c2n1C,nt,-8.7%,-10.5%,3.5%,nt,nt,nt,nt,nt,nt,nt
COc1ccccc1OCc1nn[nH]n1,31.6µM*,-16.7%,i,-13.5%,-15.7%,5.1,?,18.2%,-3.3%,12.5%,-8.7%
Cc1cc(=O)n2c(C(=O)Nc3ccc(F)c(Cl)c3)c(C(=O)Nc3cccc(C)c3C)sc2n1,nt,6.2%,2.3%,-16.1%,nt,6.4,nt,nt,nt,nt,nt
Nc1nc(Nc2cccc3ccccc23)nc(C2CCCC2=O)n1 (centres undefined),7.6%,nt,nt,nt,nt,33.7,nt,nt,nt,nt,nt
O=C(N/N=C/c1ccccn1)c1cccc(S(=O)(=O)N2CCCC2)c1,15.8µM*,nt,nt,3.6%,9.0%,-30.2,4.4%[10.4 µM],5.4%,6.0%,7.1%,-0.1%
COc1ccc(/C=N/NC2=NS(=O)(=O)c3ccccc32)cc1,4.47µM*,nt,nt,9.1%,16.6%,-26.1,-6.8%[10.4 µM],4.8%,8.9%,15.8%,6.1%
CN(C)S(=O)(=O)c1ccc(C(=O)Nc2nnc(-c3cccs3)o2)cc1,17.7µM*,nt,nt,32.4%,?,?,14.1µM*,-15.9%,-5.6%,-6.5%,-11.8%
COc1cc(/C=N/NC2=NS(=O)(=O)c3ccccc32)cc(OC)c1OC,7.94µM*,-5.2%,1.3%,12.2%,?,?,-14.3%,5.7%,12.9%,8.5%,6.5%
COc1cccc(CCOC(=O)c2c(-c3ccsc3)oc3c2C(OC(C)=O)CCC3)c1 (centres undefined),nt,-4.9%,-1.8%,-13.3%,nt,-10.4,nt,nt,nt,nt,nt
Cc1snnc1C(=O)NC(=S)Nc1ccccc1,12.6µM*,-11.3%,i,-13.6%,12.4%,39.0,26.4%,9.6%,3.5%,16.1%,1.8%
CC(=O)N1CCc2c(sc3c2c(=O)n(Cc2ccccc2)c(=O)n3CC(=O)NCC2CCCO2)C1 (centres undefined),-3.8%,-8.5%,i,-11.9%,-5.8%,28.5,nt,nt,nt,nt,nt
COc1ccc(NC(=O)Nc2ccc(N3CCOCC3)c3nonc23)c(OC)c1,5µM*,18.4%,-4.9%,-6.2%,-29.7%,26.4,?,-10.7%,-20.1%,-4.1%,-2.5%
CC(C)(C)NC(=S)/N=C(\N)N[N+](=O)[O-],15.8µM*,-3.1%,i,12.6%,-14.7%,-6.4,29.7%,13.8%,14.4%,13.6%,14.1%
COc1cc(/C=C(\C#N)C(=O)c2c[nH]c3ccccc23)cc(OC)c1O,7.92µM*,29.1%,-5.9%,17.8%,1.2%,-29.4,-18.2%,3.0%,2µM*,?,?
Cc1ccc(F)cc1C(=O)N1CCOCC1c1cc(C(=O)NCc2ccccc2)no1 (centres undefined),nt,-9.4%,28.1%,-1.5%,nt,-19.1,nt,nt,nt,nt,nt
CN(C)N1C(N)=C(C#N)C(c2ccc3c(c2)OCO3)C2=C1CCCC2=O (centres undefined),?,-18.4%,-6.2%,-8.2%,3.3%,19.2,nt,nt,nt,nt,nt
O=C(NC(=S)N1CCN(C/C=C/c2ccccc2)CC1)c1cccnc1,11.2µM*,?,?,-14.8%,-0.1%,-10.3,10.9%,9.7%,-3.1%,6.9%,-1.5%
NC(N)=NS(=O)(=O)c1ccc(NC(=S)NC(=O)c2ccncc2)cc1,11.2µM*,1.8%,-7.4%,0.0%,9.2%,-6.4,4.2%[10.4 µM],9.7%,6.2%,4.7%,10.8%
CCOC(=O)C1CCCN(Cc2ccc(OCc3ccccc3)cc2)C1 (centres undefined),28.2µM*,nt,nt,0.0%,-29.5%,57.0,0.7%[10.4 µM],20.7%,12.5%,8.3%,-7.0%
COc1cccc2c1C(=O)c1c(O)c3c(c(O)c1C2=O)C[C@](O)(C(=O)CO)C[C@H]3O[C@@H]1C[C@H](N)[C@H](O)[C@H](C)O1,-16.2%[21.7 µM],nt,nt,nt,nt,nt,nt,nt,nt,nt,nt
O=C(CNC(=O)C(c1ccccc1)c1ccccc1)N/N=C\c1ccc(C(=O)O)cc1,-7.9%,nt,nt,12.4%,13.7%,-0.9,nt,nt,nt,nt,nt
CCn1c(C(C)NS(=O)(=O)c2ccc(Cl)cc2)n[nH]c1=S (centres undefined),11.2µM*,-5.4%,-17.8%,4.9%,3.0%,-3.1,13.8%,-5.5%,5.9%,4.5%,12.6%
COc1cc(Cl)ccc1NC(=S)N(CCN1CCOCC1)C1CCN(C(C)=O)CC1,17.7µM*,nt,nt,-1.3%,10.9%,-100.9*,-7.3%[10.4 µM],3.6%,6.0%,1.3%,4.9%
Cc1ccc(NC(=S)N2CCC(c3ccc(C)cc3)C2)cc1 (centres undefined),15.8µM*,nt,nt,67.3%,?,-0.3,-2.7%[10.4 µM],-15.0%,11.0%,6.5%,17.7%
CN(C)c1ccc(C(=O)Nc2nnc(C3=COCCO3)o2)cc1,17.7µM*,-2.8%,i,43.1%,6.3%,34.7,?,8.9%,-10.0%,-1.1%,0.3%
